# Screening data deposited in PubChem by National Center for Advancing Translational Sciences (NCATS).
# Only a selection was taken, and hits are over-represented in it overall.
# DT40 TDP1 no CPT: qHTS for Inhibitors of human tyrosyl-DNA phosphodiesterase 1 (TDP1): qHTS in cells in absence of CPT. DT40 Tdp1-/- hTDP1 cells, no CPT, ATP luminescence, 48 h. AID 686978, 2013. Potency, µM (series often up to 46.2 µM), inactives show at the top dose activity change, negative = growth inhibition, hits mostly inhibitors. 420,000 compounds, 15% hits; further: potency means the concentration at half of the fitted maximal effect; nearly all actives have a fitted effect of over 55% in size
#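 Readout: luminescence from CellTiter-Glo after 30 min in the dark at RT. Cells: DT40 Tdp1-/- with stable hTDP1, 400/well. Exposure: compounds alone, ≥48 hr, 37 °C.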
# HT1080NT lethal: kills 2HG-producing HT-1080-NT fibrosarcoma cells. Potency, µM (doses to about 46.1 µM), inactives show at the highest dose activity, negative = less viability, most hits filed as cytotoxic. HT-1080-NT fibrosarcoma viability, CellTiter-Glo ATP luminescence, 48 h. 360,000 compounds, 1.6% hits;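 further: NT is the 2HG producing partner of a matched IDH1 knockdown line; potency means the concentration at half of the fitted maximal effect; 0% = DMSO-treated cells and -100% = media-only wells without cells; nearly all actives have a fitted effect of over 55% in size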
#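 Toxicity toward the 2HG-producing NT line was scored as %Activity, normalised to DMSO and no-cell wells, from CellTiter-Glo luminescence after 48 hours' treatment.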
# HT1080 IDH1KD tx: toxicity to HT-1080 IDH1 knockdown cells (counter line); HT-1080 IDH1 knockdown viability, ATP luminescence, 48 h; Potency, µM (titrated, usually from 46.1 µM), without a hit: at the highest dose activity, negative = toxicity, usual class: cytotoxic; 360,000 compounds, 2% hits;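 further: potency means the concentration at half of the fitted maximal effect; 0% = DMSO wells and -100% = cell-free medium wells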
#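 % activity derives from luminescence (CellTiter-Glo), normalised to DMSO and no-cell wells. HT-1080-IDH1KD cells, 750/well, had 48 h compound exposure at 37 °C.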
# DT40 TDP1 CPT: DT40-hTDP1 cell growth loss with CPT; chicken DT40 Tdp1-/-;hTDP1 cells + 20 nM CPT, ATP luminescence, 48 h; Potency, µM (doses to about 46.2 µM), for inactives: at the top dose activity change, negative = growth inhibition, actives largely listed as inhibitors; 420,000 compounds, 12% hits; AID 686979; further: potency means the concentration at half of the fitted maximal effect; nearly all actives have a fitted effect of over 55% in size
#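 Chicken DT40 Tdp1-/- cells complemented with human TDP1, 400 cells/well, exposed to compounds plus 20 nM camptothecin for at least 48 h at 37 C; viability read as ATP content by CellTiter-Glo luminescence.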
# IL-1B inflam inh: inhibitors of inflammasome signaling (IL-1 beta secretion); THP-1 LPS/ATP IL-1B secretion, AlphaLISA, 16 h; stronger effect = lower value; activity change, % at 57.5 µM; 360,000 compounds, 4.7% hits; in the data active means activity change below about -50%; inconclusive means mostly about -30% to -49%
#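 THP-1 cells pretreated 1 hr with compounds (up to 57.5 uM final), then stimulated with LPS (250 ng/mL final) plus ATP (1.25 mM final); secreted IL-1B measured by AlphaLISA after 16 hr, decreased signal indicating inhibition.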
# 12-LOX inh: ALOX12 (human) lipoxygenase inhibition. P18054. 580,000 compounds, 1.1% hits. Potency, µM (top dose mostly 108 µM), for the others: at the highest dose activity change, negative = inhibition, hits mostly inhibitors. purified 12hLO, xylenol orange hydroperoxide absorbance; further: potency means the concentration at half of the fitted maximal effect
# Target sequence (P18054 whole entry, looked up): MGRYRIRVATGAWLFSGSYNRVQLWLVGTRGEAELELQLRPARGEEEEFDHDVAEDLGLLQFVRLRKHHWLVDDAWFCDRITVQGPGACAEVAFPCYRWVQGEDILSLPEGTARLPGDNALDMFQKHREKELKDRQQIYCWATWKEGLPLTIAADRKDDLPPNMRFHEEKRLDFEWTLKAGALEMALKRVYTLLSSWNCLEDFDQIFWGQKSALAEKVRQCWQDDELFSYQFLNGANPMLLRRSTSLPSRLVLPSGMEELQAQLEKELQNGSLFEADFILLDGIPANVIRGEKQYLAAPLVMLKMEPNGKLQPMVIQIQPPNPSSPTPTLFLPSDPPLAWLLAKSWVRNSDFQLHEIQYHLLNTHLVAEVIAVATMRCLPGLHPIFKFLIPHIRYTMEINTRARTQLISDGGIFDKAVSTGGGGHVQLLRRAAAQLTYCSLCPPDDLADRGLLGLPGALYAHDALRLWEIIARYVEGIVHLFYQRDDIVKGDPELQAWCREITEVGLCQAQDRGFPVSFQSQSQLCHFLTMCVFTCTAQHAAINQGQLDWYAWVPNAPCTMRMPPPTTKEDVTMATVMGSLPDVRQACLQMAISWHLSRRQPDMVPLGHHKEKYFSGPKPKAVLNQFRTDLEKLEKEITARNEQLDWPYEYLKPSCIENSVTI
#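 Purified human 12hLO (150 nM final) in 25 mM Hepes, 0.01% Triton X-100, pH 7.0 was preincubated 15 min at room temperature with compound. Then 40 uM arachidonic acid was added, 30 min. Hydroperoxide was read by Fe-XO absorbance ratio 573/405 nm.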
# * marks the source's active call; other numbers are inactive results; i = inactive; ? = inconclusive; . = not tested or not shown; [ ] = dose if it differs, or a comment. Unless noted, the call rests on the fitted dose curve; in most records, active means well fitted curve in the direction sought with a large enough effect; inconclusive means small, poorly fitted or top-dose-only effect, or another doubt; inactive means no such curve, though single readings can be large; an effect the other way counts as inactive or inconclusive. Unless noted, on the % scale 0 is the no-effect control and ±100 the full control effect.
SMILES,DT40 TDP1 no CPT,HT1080NT lethal,HT1080 IDH1KD tx,DT40 TDP1 CPT,IL-1B inflam inh,12-LOX inh
CCc1ccc(C2c3[nH]c4ccccc4c3CCN2C(=O)CNC(N)=O)cc1 (stereo not drawn),-7%,-9%,-19%,-14%,-57*,-21%
CCCn1nnc(NC(=S)NC(=O)c2ccccc2OC)n1,18µM*,12%,8%,?,-5,?
Cc1ccc2nc(N3C(=O)C(O)=C(C(=O)c4ccc(C)o4)C3c3ccc(O)cc3)sc2c1 (stereo not drawn),20%,-17%,2%,2%,3,28µM*
CN(c1ccccc1)S(=O)(=O)c1ccc(NC(=O)CC(=O)c2ccccc2)cc1,18µM*,0%,1%,?,0,5%
S=c1nc[nH]c2c1cnn2Cc1ccccc1,3.7µM*,-1%,-5%,10µM*,35,?
NC(COCc1ccccc1)c1csc(Nc2cc(NCCCO)ncn2)n1 (stereo not drawn),?,7%,3%,?,-29,3%
O=C(c1ccncc1)N1C[C@@H]2OCC(=O)N(Cc3cccnc3)[C@@H]2C1,.,.,.,.,.,-4%[176 µM]
O=C(CSc1nccc(=O)[nH]1)Nc1cc(C(F)(F)F)ccc1N1CCOCC1,-10%,-3%,-1%,-11%,20,-5%
O=C(CN1CCOCC1)Nc1nc(-c2ccccc2)cs1,?,1%,1%,-11%,-6,0%
CCCN1C/C(=C/c2ccc3c(c2)OCO3)C(=O)/C(=C/c2ccc3c(c2)OCO3)C1,13µM*,?,?,15µM*,1,?
O=C(Nc1cccc2ncccc12)c1cccnc1,-22%,0%,2%,-11%,28,137%
O=C(COc1ccc(Cl)cc1Br)N1CCC(c2ccccc2)=N1,.,.,.,.,.,-58%
O=C(/C=C/c1ccc(F)cc1)NCCCCCCNC(=O)/C=C/c1ccc(F)cc1,.,.,.,.,.,-7%
Cc1ccc(-c2csc(NC(=O)CN3CCOCC3)n2)cc1C,16µM*,-6%,-3%,?,1,.
Cc1ccc(Cn2c(-c3nonc3N)nc3ccccc32)cc1,-23%,-7%,-7%,-10%,12,5%
CC1CCCC(C)N1CC(O)COC1CCC(C(C)(C)C)CC1 (stereo not drawn),21µM*,-17%,-28%,23µM*,0,8%
Cc1ccc2[nH]c(=O)c(CN(CC3CCCO3)C(=S)Nc3ccccc3)cc2c1 (stereo not drawn),15µM*,-4%,-11%,13µM*,-24,?
Cc1ccc2c(c1)[C@]1(C(=O)N2)N2CCC[C@H]2[C@@H](C(=O)c2ccccc2Cl)[C@]12C(=O)Nc1ccccc12,.,.,.,.,.,8%
COc1ccc(OC)c(S(=O)(=O)Nc2ccc3oc(C)c(C(C)=O)c3c2)c1,15µM*,-27%,-28%,16µM*,22,-8%
Cc1cc(C)cc(NS(=O)(=O)c2ccc(-c3cnc(C)o3)cc2)c1,.,.,.,.,.,8%
COc1ccc(-c2cn3nc(N4CCCC(C(=O)NCc5ccccn5)C4)sc3n2)cc1 (stereo not drawn),.,.,.,.,.,17%
O=C(CN1C(=O)COc2ccc(Cl)cc21)NCCN1CCN(c2ccccc2)CC1,.,.,.,.,.,23%
CCN(Cc1ccncc1)S(=O)(=O)c1ccc(C(C)=O)cc1,12µM*,0%,-11%,16µM*,0,-12%
O=C(NC1CCCc2ccccc21)C1CCN(S(=O)(=O)N2CCCCCC2)CC1 (stereo not drawn),18µM*,-7%,-6%,13µM*,15,-3%
COC(=O)C[C@H]1c2cc(C(F)(F)F)ccc2S(=O)(=O)N1C1CCCC1,?,-1%,-1%,23µM*,-2,4%
SMILES,DT40 TDP1 no CPT,HT1080NT lethal,HT1080 IDH1KD tx,DT40 TDP1 CPT,IL-1B inflam inh,12-LOX inh
O=C(c1cnn2c(C(F)(F)F)cc(-c3cccs3)nc12)N1CCCC1,-26%,-6%,-2%,?,0,-14%
C[C@]12C(=O)N(c3ccc(F)cc3)C(=O)N1[C@@H]1c3ccccc3OC[C@@H]1[C@H]2c1ccccc1,18µM*,0%,-23%,?,-10,5%
Cc1c(C#N)c(NC(=O)CCl)n(Cc2ccc(F)cc2)c1C,5.8µM*,?,?,5.2µM*,-77*,-13%
COc1nc(N)nc2c1ncn2C1OC(CO)CC1O (stereo not drawn),1.5µM*,3%,0%,1µM*,0,2%
COCCCNc1nc2c([S+](=O)([O-])c3cccnc3)nnn2c2ccccc12,.,.,.,.,.,0%[6.33 µM]
CCN(CC)C(=O)[C@H]1C[C@H](CC(=O)NCc2ccc(OC)c(OC)c2)C(=O)N2CCc3c([nH]c4cc(CCC(=O)N(C)C)ccc34)[C@]12C,1%,0%,7%,2%,-22,1%
CCCCCCn1c(CN2CCC(C)CC2)nc2c1c(=O)n(C)c(=O)n2C,16µM*,14%,-5%,?,41,4%
CCn1c(C)nc2cc(C(=O)N/N=C/c3ccc(O)c(O)c3O)ccc21,?,-13%,-13%,26µM*,24,-21%
CCC12CN(C(C)=O)CC(C)(CN(C(C)=O)C1)C2=O,.,.,.,.,.,0%
O=C(NCc1cccs1)c1cccc2c(-c3cccnc3)coc12,-66%,-7%,-2%,?,?,19%
Oc1c(C(c2cccs2)N2CCN(c3cccc(Cl)c3)CC2)sc2ncnn12 (stereo not drawn),23µM*,-1%,-14%,?,?,23%
COc1ccc(-c2oc3cc(O[C@@H]4OC(CO)C(O)C(O)C4O)c(OC)c(O)c3c(=O)c2OC)cc1O (stereo partly drawn),15µM*,.,.,?,.,.
CCN1C(=O)[C@@H]2[C@@H](c3ccc(-c4ccc5c(c4)OCO5)c(OC)c3)N3CCC[C@@]3(C(=O)OC)[C@@H]2C1=O,?,6%,3%,-10%,3,11µM*
Cc1ccc(C=NNc2ccc([N+](=O)[O-])cn2)cc1,-28%,10%,21%,?,-10,-5%
Cc1ccc(Oc2ccccc2NC(=O)CSCC(=O)Nc2cc(C)on2)cc1,10µM*,?,?,8.2µM*,7,16%
O=c1cc(CN2CCN(c3ccccc3F)CC2)c2cc(Cl)c(O)cc2o1,.,.,.,.,.,-11%
Cc1nc(N/N=C/c2ccccn2)sc1C,1.3µM*,13µM*,15µM*,1.3µM*,-101*,-5%
CCC/C=C/c1ccc(CN2C(C)C(=O)N(Cc3cn(CCOCOC)nn3)CCS2(=O)=O)cc1 (stereo not drawn),?,1%,10%,-13%,12,-7%
CCOC(=O)c1c(N/N=C/c2cccnc2)n[nH]c1C,13µM*,?,?,13µM*,-17,0%
CCCn1c(CCC(=O)Nc2cc(C(=O)OC)cc(C(=O)OC)c2)nc2cccnc21,?,.,.,29µM*,.,-12%
Cc1nnc(N2CCCC(C(=O)NCc3ccccc3)C2)c2nn(-c3ccccc3)c(C)c12 (stereo not drawn),-20%,.,.,-8%,.,-13%
CC1=C(C(=O)N2CCCCCC2)CC(CC(=O)NCCc2ccccn2)C(=O)N1Cc1ccc(C(C)(C)C)cc1 (stereo not drawn),16µM*,-1%,?,18µM*,?,0%
